# Bioassay records: PubChem, National Center for Advancing Translational Sciences (NCATS)
# In the library only some 5.5% were active in any assay of this set; here they are far more common.
# RORgamma inh = qHTS for inhibitors of ROR gamma transcriptional activity | AID 2551, 2010 | 5.4% of 310,000 active | Drosophila S2 Gal4-RORgamma UAS-luciferase reporter, 20 h | Potency, µM (titrated, usually from 53.6 µM), without a hit: top-dose activity change, negative = inhibition, usual class: inhibitors; note: % is set by controls: 0 for no effect and ±100 for the full control effect; nearly all actives have a fitted effect of over 60% in size
# Target sequence (P51450 whole entry, looked up, the tested form may be a part): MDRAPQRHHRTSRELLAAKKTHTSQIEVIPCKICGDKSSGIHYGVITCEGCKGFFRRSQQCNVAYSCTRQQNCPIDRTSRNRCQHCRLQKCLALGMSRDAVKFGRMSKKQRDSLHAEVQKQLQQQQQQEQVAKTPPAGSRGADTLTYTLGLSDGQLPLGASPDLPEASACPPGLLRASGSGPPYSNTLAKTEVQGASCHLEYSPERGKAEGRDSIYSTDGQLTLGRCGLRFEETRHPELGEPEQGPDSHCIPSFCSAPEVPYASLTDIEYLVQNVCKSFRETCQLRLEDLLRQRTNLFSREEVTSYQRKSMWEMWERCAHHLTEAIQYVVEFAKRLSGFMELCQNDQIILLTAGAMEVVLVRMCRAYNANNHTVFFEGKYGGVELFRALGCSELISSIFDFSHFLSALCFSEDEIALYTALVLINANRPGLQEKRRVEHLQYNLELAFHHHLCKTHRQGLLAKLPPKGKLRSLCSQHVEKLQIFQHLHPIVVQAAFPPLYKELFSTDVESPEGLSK
#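 Read-out: Photinus luciferase luminescence; inhibitors lower reporter signal. Insect Schneider cells with Gal4-ROR gamma fusion under metallothionein promoter, UAS reporter; 700 uM final copper sulfate induction, 20 hr, ambient temperature.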
# Mito fusion yeast = qHTS Assay for Small Molecule Inhibitors of Mitochondrial Division or Activators of Mitochondrial Fusion | AID 485298, 2010 | 0.23% of 320,000 active | S. cerevisiae fusion-defective mutant growth rescue, CellTiterGlo 48 h | Potency, µM (doses to about 46.1 µM), inactives show at the top dose growth rescue (activation), most hits filed as activators; note: % of control where 0% means no effect; nearly all actives have a fitted effect of over 45% in size
#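 Compounds are tested for their ability to restore growth of mitochondrial fusion-defective yeast strains at non-permissive 37C in YPEG medium over 48 hours. Viability is quantified by luciferase luminescence.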
# uPA generation = qHTS for Inhibitors of Cell Surface uPA Generation; 0.31% of 330,000 active; Potency, µM (highest dose often 38.3 µM), for the others: at the highest dose activity change, negative = inhibition, usual class: inhibitors; AID 540303, 2011; cell surface uPA generation assay, qHTS; active = well fitted inhibition curve with a large enough effect; inconclusive = small, poorly fitted or top-dose-only effect; inactive = no such curve, though single readings can be large or run the other way; tested in mouse RAW 264.7 cells; note: % is set by controls: 0 for no effect and ±100 for the full control effect; nearly all actives have a fitted effect of over 55% in size
# Integrin act MD = qHTS for Activators of Integrin-Mediated Alleviation for Muscular Dystrophy; alpha7betagal myoblasts, beta-gal FDG fluorescence, 48 h; Potency, µM (titrated, usually from 38.3 µM), inactives show top-dose activation, most hits filed as activators; 0.064% of 350,000 active; AID 624291, 2012;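 note: 100% = response of the positive control SU9516; nearly all actives have a fitted effect of over 60% in size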
#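 alpha7betagal+/- myoblasts (passage 13, 250/well) treated 48 h at 37C with compounds at 1:260 dilution of DMSO stock. Lysed, then beta-galactosidase activity read as FDG fluorescence (ex 480/em 540) after 30 min, with pre-read for autofluorescence.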
# BCR signal inh = qHTS Assay to Find Inhibitors of Chronic Active B-Cell Receptor Signaling | ABC-DLBCL IkBa-CBG/CBR reporter, luminescence ratio, 4 h | Potency, µM (series often up to 46.1 µM), for inactives: at the top dose activity change, negative = inhibition, most hits filed as inhibitors | 0.05% of 340,000 active; active = well fitted inhibition curve with a large enough effect in the signal ratio, with a control signal flat, not every such curve was filed as active; inconclusive = small, poorly fitted or top-dose-only effect, or effect the other way, or a change in a side signal; the % refers to the signal ratio;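 note: plate controls were basal doxycycline-induced cells for no effect and cells given 10 µM MG132 for full effect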
#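 Compounds up to 46 uM were incubated four hours with TMD8 cells whose green CBG68 luciferase is fused to IkappaBalpha; red CBR luminescence normalised the signal, and concentration-effect curves were fitted to fusion, red and ratio data.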
# VP16 counter = VP16 counterscreen qHTS for inhibitors of ROR gamma transcriptional activity. Drosophila S2 Gal4-VP16 UAS-luciferase, luminescence, 20 h. Potency, µM (highest dose often 53.6 µM), for inactives: at the highest dose activity, negative = inhibition, actives largely listed as inhibitors. 3.5% of 310,000 active. AID 2546, 2010;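 note: Gal4-VP16 expression switched on by copper sulfate through the metallothionein promoter; % is set by controls: 0 for no effect and ±100 for the full control effect; nearly all actives have a fitted effect of over 50% in size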
# Starred values were filed as active, the others as inactive; ? = inconclusive; . = not tested or not shown; ! = not confirmed by another sample; [ ] = remark or other dose. Unless noted, calls come from the whole dose curve; as a rule, active = well fitted curve in the direction sought with a large enough effect; inconclusive = small, poorly fitted or top-dose-only effect, or another doubt; inactive = no such curve, though single readings can be large; an effect the other way counts as inactive or inconclusive. Potency is the fitted concentration of half-maximal effect.
SMILES,RORgamma inh,Mito fusion yeast,uPA generation,Integrin act MD,BCR signal inh,VP16 counter
COc1nn(-c2ccccc2)c(=O)c(Cl)c1Cl,?,-15%,26%,-61%,?,11µM*
c1ccc(CCNCc2ccccc2)cc1,2%,-4%,5%,-6%,6%,-5%
COc1cc2c(cc1OC)-c1c(O)c(OC)cc3c1[C@H](C2)N(C)CC3,-28%,.,.,.,.,-21%
CNc1ccc2oc(C[C@@H]3OC4(CC[C@@H]3C)O[C@H](C(C)C(=O)c3ccc[nH]3)[C@H](C)C[C@H]4C)nc2c1C(=O)O (stereo not given in full),1.8µM*,.,.,.,.,.
c1ccc2c(c1)OC[C@@H](C1=NCCN1)O2,22µM*!,.,.,.,.,2%
CC(=O)c1ccc(NC(=O)COc2ccc3c(c2)OCO3)cc1,4%,-6%,2%,-25%,?,-17%
Oc1ccc2c(c1)[C@@]13CCCCC1[C@@H](C2)N(CC1CCC1)CC3 (stereo not given in full),21%,.,.,.,.,5%
O=c1oc2ccccc2c(O)c1Cc1c(O)c2ccccc2oc1=O,0%,.,.,.,.,-14%
[O-][Br+2]([O-])O,-4%,.,.,.,.,-13%
COc1ccc([C@H]2CC(=O)C=C(/C=C/Cc3ccccc3)C2)cc1,.,-3%,?,3%,?,.
CCCCCC1C(=O)O[C@H](C)[C@@H](NC(=O)c2cccc(NC=O)c2O)C(=O)OC(C)C1OC(=O)CC(C)C (stereo not given in full),0.005µM*,.,.,.,.,11µM*
O=C(Cn1c(=O)oc2ccccc21)NCCc1ccccc1,-7%,-45%,2%,49%,?,-2%
O=C(O)C(F)(F)S(=O)(=O)O,?,3.2µM*,4%,-9%,?,-27%
O=[N+]([O-])c1c(Cl)c(Cl)c(Cl)c(Cl)c1Cl,21%,.,-1%,9%,.,0%
CCCCN(C(=O)Oc1ccccc1)C1CCS(=O)(=O)C1 (stereo not given),?,-4%,-2%,34%,1%,-9%
CCOC(=O)c1sc(NC(=O)CN2CCN(c3ccc(OC)cc3)CC2)nc1C,27%,-2%,-5%,18%,?,2%
COc1ccc(CC2NC[C@H](O)[C@H]2OC(C)=O)cc1 (stereo not given in full),0.63µM*,.,.,.,.,0.79µM*
Clc1ccc(C(Cl)(Cl)Cl)cc1Cl,-1%,.,.,.,.,-4%
CCOP(=O)(c1ccc(N(C)C)cc1)C(O)c1ccccc1F (stereo not given),15%,-6%,4%,38%,?,-1%
O=Nc1c(O)c2ccccc2c2ccccc12,.,.,5.6µM*,-40%,.,.
C=C1C(=O)O[C@@H]2C[C@@H](C)[C@@H]3C=CC(=O)[C@@]3(C)[C@@H](O)[C@H]12,3.2µM*,-44%,-74%,.,?,3.2µM*
C=CCN1CC[C@]23c4c5ccc(O)c4O[C@H]2[C@@H](O)C=C[C@H]3[C@H]1C5,3%,.,.,.,.,-1%
CCCC[C@H]1C(=O)O[C@H](C)[C@H](NC(=O)c2cccc(NC=O)c2OC)C(=O)O[C@@H](C)[C@@H]1OC(=O)CC(C)C,1.8µM*,.,.,.,.,1.8µM*
COc1cc2c(cc1OC)[C@@H]1C(=O)c3ccc4c(c3O[C@@H]1CO2)C[C@H](C(C)C)O4,2%,11%,-13%,-52%,1%,-18%
CC(C)c1ccc(N2C(=O)NC(=O)/C(=C\C=C\c3ccco3)C2=O)cc1,?,23%,-15%,0%,14%,4.5µM*
SMILES,RORgamma inh,Mito fusion yeast,uPA generation,Integrin act MD,BCR signal inh,VP16 counter
O=C(Nc1ccccc1C(=O)O)c1cccc(N2C(=O)c3ccccc3C2=O)c1,1%,-2%,2%,8%,?,1%
O=C(Nc1cccc(C(=O)Nc2cc(C(=O)Nc3ccc([S+](=O)([O-])[O-])c4cc([S+](=O)([O-])[O-])cc(SOOO)c34)ccc2F)c1)Nc1cccc(C(=O)Nc2cc(C(=O)Nc3ccc([S+](=O)([O-])[O-])c4cc([S+](=O)([O-])[O-])cc([S+](=O)([O-])[O-])c34)ccc2F)c1,7%,.,.,.,.,-3%
Cc1cc(C)c2nc(NNC(=O)c3cc(-c4cccs4)nc4ccccc34)sc2c1,1.8µM*,-4%,?,-26%,-16%,10µM*
OCC(Br)(Br)Br,-5%,.,.,.,.,-6%
Nc1cc(Cl)c2nonc2c1[N+](=O)[O-],2µM*,0%,0%,-54%,?,2.8µM*
COC(=O)C1=C(c2ccc3ccccc3c2)C[C@@H]2CC[C@H]1N2C(=O)NCc1ccc(F)cc1,.,?,?,-19%,?,.
Brc1ccccc1Cn1c(-c2cncs2)nc2ccccc21,6.3µM*,27%,-5%,2%,23%,-8%
O=C(NC1CCCCCC1)c1ccc[nH]c1=S,0.45µM*,7%,-2%,-26%,?,0.79µM*
COC(=O)C(O)(c1ccc(NC(=S)NC(=O)c2ccc(Cl)cc2Cl)cc1)C(F)(F)F (stereo not given),5µM*,2%,-5%,-43%,?,?
CC(C)(C)NC(=O)C1CC2CCCCC2CN1 (stereo not given),1%,3.5µM*,0%,?,?,2%
CCCC1(CCC)C(=O)NC(=NCc2ccccc2)NC1=O,1%,-2%,-7%,-62%,?,-3%
COc1ccc(C(=O)NC(=S)NNC(=O)c2cccnc2)cc1,16µM*,-6%,0%,-22%,2%,-13%
CC(C)c1ccc(/C=C2\SC(=S)N(CCC(=O)N3CCCCC3CCO)C2=O)cc1 (stereo not given),10µM*,-8%,?,-36%,?,?
CC(C)(C)C(O)C(Oc1ccc(Cl)cc1)n1cncn1 (stereo not given),-13%[0.365 µM],35µM*,2%,.,?,3%
c1ccc(-c2ccc(C(c3ccccc3)n3ccnc3)cc2)cc1 (stereo not given),10µM*!,14µM*,-5%,.,7%,?
CCOc1cccc(/C=N/NC(=O)c2ccc3c(c2)OCCO3)c1O,0.4µM*,-2%,0%,-46%,?,0.63µM*
